Results: PubChem BioAssay (NCI)
This is part of a sample that, as a whole, favours compounds with a hit. Of some 83,000 tested, about 20% had one in any assay.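 Values shown are percent growth following 48 h exposure of cells in 96-well plates to a single concentration of compound; below 10 was considered active.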 Unmarked numbers belong to inactive results. The source made the active and inactive calls.

The molecules below were run on HL-60(TB) leukemia (assay: NCI-60 one-dose screen, 48 h (100 = growth as untreated, 0 = no growth, -100 = all killed)). Details: 10 µM unless noted.

Row | SMILES | growth
1 | ClCCOCCn1cnc2c(Cl)nc(Cl)nc21 | 40.9%
2 | NC(N)=N/N=C/CO | 102%
3 | CN(C)c1ccc(/C=N/N=C(N)N)cc1 | 59.2%
4 | Nc1ccc(C(=O)c2ccc(N)c(Br)c2)cc1Br | -16.5% (active)
5 | Cc1ccc(C(=O)O)c(N)c1C | 95.1%
6 | N#CC1=C(N)Oc2c(c(N)nn2-c2ccccc2)C1c1ccc(Cl)cc1Cl (stereo not given) | 96.5%
7 | C#Cc1ccc(NC(=O)Cc2ccc(/C=C/C(=O)c3nccn3C)cc2)cc1 | 16.5%
8 | CS(=O)(=O)Nc1ccc(Nc2c3ccccc3nc3cc(Cl)ccc23)cc1 | -1.97% (active)
9 | CC(=O)Nc1ccc(C(=O)COc2ccc(/C=C3\CCc4ccccc4C3=O)cc2)cc1 | 102%
10 | O=C(COc1cccc(/C=C2\COc3ccccc3C2=O)c1)c1ccccc1 | 40.3%
11 | COc1cc2cc(Oc3ccc(NC(=O)Nc4ccc(C(F)(F)F)cc4)cc3)c(C)nc2cc1OC | 75.3%
12 | COc1cc2nc(NC3CCC3)nc(NC3CCN(C(C)C)CC3)c2cc1OC | 4.58% (active)
13 | O=c1[nH]cnc2c1C(c1ccc(Br)cc1)c1sc3c(F)cccc3c1O2 (stereo not given) | 99.4%
14 | Cc1cc(O)c2cc3c(O)c(O)ccc3cc2c1 | 82.7%
15 | OCc1cnccc1NCCCCOc1ccc(Oc2ccccc2)cc1 | 22.7%
16 | COc1ccc(-c2c(-c3cc4c(c(OC)c3OC)OCO4)noc2N)cc1 | 16.8%
17 | Cc1ccc2c(Cn3cc(CSc4nc5ccccc5o4)nn3)cc(=O)oc2c1 | 109%
18 | O=C1CC(c2nc3ccccc3s2)CN1C1CCCCC1 (stereo not given) | 91.3%
19 | COc1nc2ccc(C)cc2cc1/C=[N+](\[O-])c1ccccc1 | 80.3%
20 | Cc1ccc(C2CC3c4ccccc4C2C2CCCCN32)cc1 (stereo not given) | 52.8%

Row | SMILES | growth
21 | Cc1ccc(-c2nc([P+](c3ccccc3)(c3ccccc3)c3ccccc3)c(N3C[C@H]4C[C@H](C3)c3cccc(=O)n3C4)o2)cc1 | 36.7%
22 | COc1cccc(NC(=O)c2sc3nc(C)c(C(C)=O)cc3c2N)c1 | 6.61% (active)
23 | COc1cc([C@@H]2NC(=O)NC(C)=C2C(=O)Nc2nc(-c3ccc(Cl)cc3)cs2)ccc1O | 100%
24 | Cn1ccnc1C(=O)/C=C/c1ccc(CC(=O)Nc2ccc(Cl)cc2)cc1 | 5.24% (active)
25 | O=CNc1c(Cl)cc2c(c1Cl)Cc1cc([N+](=O)[O-])ccc1-2 | 17.5%
26 | N#C/C(=C\c1c(-c2ccccc2)[nH]c2ccccc12)C(N)=O | 39.6%
27 | Cc1nc2sc(C(=O)Nc3cccc4ccccc34)c(N)c2cc1C(=O)c1ccccc1 | -50.6% (active)
28 | Cn1c(=O)c2c(nc(N3CCCC3)n2C)n(C)c1=O | 95.4%
29 | CN1CCN(c2ccc(/C=C/C(=O)c3ccc(O)cc3)cc2)CC1 | 115%
30 | Cc1ccc2c(n1)C(=O)C(Oc1ccc(F)cc1)=CC2=O | 54%
31 | CC/C(=C(/c1ccc(Cl)cc1)c1ccc(OCCN2CCCCCC2)cc1)c1ccccc1 | 49.9%
32 | COc1cc(-c2nc3nc4sc(C)c(C)c4c(=O)n3[nH]2)cc(OC)c1OC | 80.7%
33 | COc1cc(NCc2cn(-c3ccc(C(=O)O)cc3)nc2-c2ccc(C(=O)O)cc2)cc(OC)c1OC | 120%
34 | CC(C)Nc1cc(-c2c[nH]c(C(=O)N[C@H](CO)c3cccc(Cl)c3)c2)c(Cl)cn1 | 3.3% (active)
35 | COc1ccc2nccc(Cl)c2c1 | 103%
36 | O=C(CSc1nnc(-c2cc(-c3ccc(Cl)cc3)nc3ccccc23)n1-c1ccccc1)Nc1ccc(Cl)cc1 | 85.8%
37 | CCOC(=O)/C(C#N)=C(/CC)OCC | 95%
38 | CC(=O)N1N=C(c2ccc(Cl)cc2)CC1c1sc(Cl)nc1Cl (stereo not given) | 89.5%
39 | COc1ccc2c(c1)nc(NNC(=O)c1cnccn1)c1cccn12 | -6.85% (active)
40 | N#CCCN=Nc1c(O)[nH]c2ccc([N+](=O)[O-])cc12 | 96.6%
